Values joined by “and” are separate entries in the source; they are usually repeats but may differ in a detail not shown here. Equal entries are not always repeated. The campaign covered roughly 360,000 compounds. About 3,100 (0.86%) were called active. Many of the other results were omitted from the sample, so actives are more common in it than they were. Unmarked numbers belong to inactive results.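 How the source made its calls: active means at least 50% inhibition at 5 µM, scaled per plate between neutral and stimulator controls; inactive means the rest.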
Experiment: inhibitors of PAF-induced NF-kB signaling, primary screen, cell-based, GFP fluorescence, uHTS (AID 588850);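 further: PAF is a Pseudomonas aeruginosa culture filtrate used as stimulus; plate controls were PAF-stimulated DMSO wells for no effect and unstimulated DMSO wells for full effect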
Settings: KKLEB NF-kB-GFP reporter, GFP fluorescence overnight, at 5 µM, stronger effect = higher value

SMILES | inhibition
COC1(C2=NCCN2)COc2ccccc2O1 (stereo not drawn) | 9.5%
Cc1ccc(-c2csc(NC3OC(=O)c4ccccc43)n2)cc1 (stereo not drawn) | 81.3% (active)
COc1ccc(NC(=O)COC(=O)C2COc3ccccc3O2)cc1 (stereo not drawn) | 4.2%
CC(=NNC(N)=O)C1CC2CCC1CC2 (stereo not drawn) | 0.5%
CC(=O)N1CCC(C(=O)OCc2ccc(Cl)cc2)(c2ccccc2)CC1 | -6.8%
S=c1[nH]c2ccccc2c2ccccc12 | -8.9%
C#Cc1cc(N2CCN(C(=O)c3ccoc3)CC2)n2nc(-c3cccc(Cl)c3)cc2n1 | 64.7% (active)
CCOC(=O)/C(=C\c1ccc([N+](=O)[O-])cc1)C(=O)c1cc(C(C)=O)c(Nc2ccccc2)s1 | 18.8%
CCOC(=O)C1=CC[C@@H](c2ccncc2)N(S(=O)(=O)c2ccc(C)cc2)C1 | 2.5%
COc1ccc2[nH]c(=O)c(CN(Cc3cccnc3)S(=O)(=O)c3ccccc3F)cc2c1 | 82.1% (active)
CC(=O)Oc1c(C(=O)c2nnc(C)o2)c(=O)n(Cc2ccccc2)c2ccccc12 | 50.9% (active)
CCOC(=O)C1=C(CC)Nc2ccccc2N=C1N | -14.1%
COc1ccc(NC(=O)C2Cc3c(-c4ccc5c(c4)OCO5)ccnc3O2)cn1 (stereo not drawn) | 15.9%
COC(=O)C1CCN(C(=O)COC(=O)c2cc(S(=O)(=O)N3CCOCC3)ccc2C)CC1 | 5.9%
O=C1C(Cl)=C(Oc2ccccc2)C(=O)c2ccccc21 | 59.1% (active)
Cc1ccc(CC(=O)Nc2cccc(C#N)c2)cc1 | -4.9%
Cc1ccc(C2(C)NC(=O)N(CC(=O)Nc3ccccc3C(=O)N3CCCCC3)C2=O)cc1 (stereo not drawn) | -4.5%
CC(C[N+](C)(C)C)OC(N)=O (stereo not drawn) | 3.2%
Cc1cc(-c2ccccc2)n2nc(C)c(-c3ccccc3)c2n1 | 5.2%
COc1cccc(Cn2cc(/C=N/NC(=O)c3cc(O)cc(O)c3)c3ccccc32)c1 | 1.7%

SMILES | inhibition
CCC1=C(OC(=O)N(CC)CC)N2C(=O)OC(=NCC3CC3)[C@]2(C)[C@H]2C1=CC[C@H]1C(=O)N(CC(=O)OC)C(=O)[C@H]12 | 7.9%
Cc1cc(OCC(=O)N2CCN(c3ncccn3)CC2)ccc1Cl | 1.3%
CC(C)(C)C1CCC(C(=O)NCC(c2cccs2)N2CCOCC2)CC1 (stereo not drawn) | 21.5%
COC(=O)c1ccc(C(=O)OC)c(NC(=S)N2CCN(c3cc(Cl)ccc3C)CC2)c1 | 0.4%
COc1ccc(-c2cc(C3CCN(c4ncccc4[N+](=O)[O-])CC3)[nH]n2)cc1 | 18.1%
Cc1ccc(Cn2c(C)c3cnn(CC(=O)NCCN4CCOCC4)c(=O)c3c2C)cc1 | -0.6%
O=C1CCC(Cc2ccccc2)N1 (stereo not drawn) | 11.2%
CN=C(NC#N)NCCSCc1nc[nH]c1C | -4.5%
Cc1cc(OCCCC(=O)Nc2cc(S(=O)(=O)N3CCOCC3)ccc2N2CCOCC2)ccc1Cl | 7.1%
CC1CCCCC1NC(=O)Cn1cnc2c1c(=O)n(C)c(=O)n2C (stereo not drawn) | 3.3%
COc1cc(NC(=O)c2cncc(-c3ccc(C#N)cc3)c2)cc(C(=O)Nc2cccc(C(F)(F)F)c2)c1 | -39% and -21.4%
Cc1ccc(SCC(=O)c2cc(C)c(OC(=S)N(C)C)c(C)c2)cc1 | 0%
COc1cc(NC(=O)c2ccccc2NS(=O)(=O)c2ccc(Cl)s2)cc(OC)c1 | 49.7%
CCOC(=O)C1(C)CCCN(C(=O)c2ccc(N(C)C)cc2)C1 (stereo not drawn) | -1.1%
COCCCNC(=O)c1ccc(-c2c(C)noc2C)c2ccoc12 | -59%
COC(=O)c1ccc(NC(=O)CSc2nncn2-c2cccnc2)cc1 | -0.4%
CCOC(=O)N1CCN(C(=O)c2nn(-c3ccc(C)cc3)c(=O)c3c2c2ccccc2n3C)CC1 | -7.7%
Cn1c(=O)c2c(ncn2CC(=O)N/N=C/c2cn[nH]c2-c2ccc(F)cc2)n(C)c1=O | -32.9%
Cc1ccc(Cc2c(-c3ccco3)nc3ccc(Cl)cn23)cc1 | 66.3% (active)
CC1(C(=O)O)CCCN(C(=O)/C=C/c2ccccc2)C1 (stereo not drawn) | -1.6%

SMILES | inhibition
COc1ccc(-c2cc(C(=O)NCCCN3CCCC3=O)c3ccccc3n2)cc1OC | -14%
O=C(Nc1nnc(-c2ccc(F)cc2)s1)c1c(F)cccc1Cl | 11%
CCCCN(C)c1ccc([N+](=O)[O-])cc1 | -12.3%
C=CCNC(=O)c1ccc2c3n(nc2c1)-c1ccc(C)cc1CO3 | -75.6%
COc1cc(C(=O)NCCOC(=O)c2cccc(N(C)C)c2)cc(OC)c1OC | 3.4%
COc1ccc(CNC(=O)C(c2ccc(O)cc2)N(Cc2ccco2)C(=O)c2snc(C(N)=O)c2N)cc1 (stereo not drawn) | 80.2% (active)
COc1ccc(-c2cc(C(F)(F)F)nc(S(C)(=O)=O)n2)cc1OC | 90.7% (active)
NC(=O)c1nsc(C(=O)N(CC(=O)NCc2ccc(F)cc2)Cc2ccco2)c1N | 6.2%
CC1(C(=O)NS(=O)(=O)c2ccccc2)CCN1C(=O)C/C=C/c1ccccc1 (stereo not drawn) | 0.3%
CC(=O)N(Cc1cc(=O)[nH]c2ccccc12)c1ccc(C)cc1C | 10.4%
O=c1c(/C=N/O)coc2ccc(Cl)cc12 | 0.9%
O=C(NC1=CC(=O)c2ccccc2C1=O)c1ccccc1 | 84.9% (active)
O=C(Cc1ccc(Cl)c(Cl)c1)Nc1ccc(SC(F)F)cc1 | 60.8% (active)
O=C(CSc1nc(C2CC2)nc2ccccc12)Nc1cccc(O)c1 | 50.1% (active)
Cc1ncc(CC(=O)n2cc(C(=O)c3cc(Cl)ccc3O)cn2)s1 | 60.8% (active)
NC(=O)C[n+]1cccc(C(N)=O)c1 | 0.4%
Cc1cc2nc(-c3ccc(Cl)cc3)c(Cc3cccc(F)c3)n2c(C)c1Br | 17.5%
COc1ccc(CC(=O)N[C@@H]2c3cc(OC)c(OC)cc3C[C@H]2OCc2ccccc2)cc1 | -5.1%
